SMILES strings stand for the structures. A number with no mark means an inactive call. Results filed as inconclusive are left out. The source made the active and inactive calls. Unless noted, calls follow the shape of the full dose curve.

This passage reports Potency and outcome results from PubChem BioAssay (Tox21).

Assay [1] is described as follows: qHTS assay to identify small molecule antagonists of the sonic hedgehog signaling (Shh) pathway (AID 1259369). Also: nearly all actives have a fitted effect of over 45% in size. Summed up: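 Conditioned medium drives Shh signalling in 3T3Gli1-Luc cells; compounds in DMSO co-applied, 24hr at 37 C, then luciferase luminescence.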
For orientation: In qHTS, concentration-response curves come from the screen itself.

Assay [2] concerns the target Estrogen receptor beta (Homo sapiens) (UniProt Q92731). Nature of the assay: qHTS assay to identify small molecule agonists of the estrogen receptor beta (ER-beta) signaling pathway (AID 1259377; active = well fitted activation curve with a large enough effect in the signal ratio in the repeat runs, not every such curve was filed as active; the % refers to the signal ratio). Summed up:
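HEK293T ER-beta-UAS-bla; 2% charcoal-stripped FBS; cells pre-incubated 6 hr, compound 16 hr, 37C/5% CO2; LiveBLAzer B/G FRET substrate 2 h RT; fluorescence intensity read.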

For assay [3] the target is unchanged. The assay can be described thus: qHTS assay to identify small molecule antagonists of the estrogen receptor beta (ER-beta) signaling pathway (AID 1259378; active = well fitted inhibition curve with a large enough effect in the signal ratio in the repeat runs, not every such curve was filed as active; the % refers to the signal ratio). The method in brief: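 Antagonist mode: compounds added to beta-lactamase reporter HEK293T ER-beta-UAS cells stimulated with E2 (1nM final), 16 hr at 37C. LiveBLAzer B/G FRET substrate, 2 hours room temperature, fluorescence read-out.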

The nature of assay [4]: qHTS assay to identify small molecule agonists of the androgen receptor (AR) signaling pathway in the presence of an antagonist - cell viability counter screen (AID 1259379; active = well fitted curve in the direction sought with a large enough effect in the repeat runs; an effect the other way counts as inactive or inconclusive;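 also: MDA-kb2 human breast cancer cells carrying an MMTV luciferase reporter; series mostly up to about 92 µM; nearly all actives have a fitted effect of over 25% in size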). The method in brief: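 A CellTiter-Fluor read-out measured viability of MDA-kb2 reporter cells (MMTV promoter with AR and GR response elements). Treatment: nilutamide 3.0uM final with compounds at 15 concentrations, 16 hr, 37C, 0% CO2.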

Assay [5] in a line: qHTS assay to identify small molecule agonists of the estrogen receptor beta (ER-beta) signaling pathway - cell viability counter screen (AID 1259380; active = well fitted curve in the direction sought with a large enough effect in the repeat runs; an effect the other way counts as inactive or inconclusive; also: nearly all actives have a fitted effect of over 30% in size; also: potency is read from the fitted curve at half-maximal effect). The method in brief: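 Cells used were ER-beta-UAS-bla HEK293T in medium with 2% charcoal-stripped FBS. They were treated for 16 hr at 37C. Viability came from CellTiter-Glo luminescence.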
Assay [6] can be described thus: qHTS assay to identify small molecule antagonists of the estrogen receptor beta (ER-beta) signaling pathway - cell viability counter screen (AID 1259382; active = well fitted curve in the direction sought with a large enough effect in the repeat runs; an effect the other way counts as inactive or inconclusive; also: series mostly up to about 92 µM; nearly all actives have a fitted effect of over 55% in size). The method in brief: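 Agonist-stimulated (1nM E2) ER-beta-UAS-bla HEK293T cells are incubated with library compounds for 16 hr at 37C. Cell viability is then assessed in the reporter-assay wells by adding CellTiter-Glo and reading luminescence after 30 min.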

Assay [7] has as its target Estrogen receptor (Homo sapiens) (UniProt P03372). Nature of the assay: qHTS assay to identify small molecule agonists of the estrogen receptor alpha (ER-alpha) signaling pathway in the presence of an antagonist (AID 1259383). Also: top concentration of the series differs between compounds; nearly all actives have a fitted effect of over 15% in size. The method in brief: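 Using VM7Luc4E2 cells seeded 24hr before treatment, antagonist ICI-182,780 (10.0nM final) was added, followed by compounds at 15 concentrations. Plates incubated 22hr; ONE-Glo luminescence quantified reporter activity.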

A short description of assay [8]: qHTS assay to identify small molecule agonists or antagonists of the thyroid stimulating hormone receptor (TSHR) signaling pathway - wild type cell line counter screen (AID 1259384). Summed up: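 Counter screen in untransfected Hek293: compounds (15-point titration, triplicate) plus phosphodiesterase inhibitor Ro20-1724 added after 18 h plating; 30 min RT. Intracellular cAMP via competitive d2/cryptate immunoassay, 1 h incubation.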

For assay [9], the target named is Thyrotropin receptor (Homo sapiens) (UniProt P16473). Nature of the assay: qHTS assay to identify small molecule antagonists of the thyroid stimulating hormone receptor (TSHR) signaling pathway (AID 1259385). Also: nearly all actives have a fitted effect of over 20% in size. Summed up: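 Antagonist mode: compound-treated TSHR-expressing HEK293 cells were stimulated with 1.5 ng/mL TSH (final) in presence of Ro20-1724 for 30 min at RT. HTRF cAMP detection after 1 h; each compound tested at 15 concentrations, triplicate.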
Thyrotropin receptor (Homo sapiens), sequence (P16473 whole entry, looked up): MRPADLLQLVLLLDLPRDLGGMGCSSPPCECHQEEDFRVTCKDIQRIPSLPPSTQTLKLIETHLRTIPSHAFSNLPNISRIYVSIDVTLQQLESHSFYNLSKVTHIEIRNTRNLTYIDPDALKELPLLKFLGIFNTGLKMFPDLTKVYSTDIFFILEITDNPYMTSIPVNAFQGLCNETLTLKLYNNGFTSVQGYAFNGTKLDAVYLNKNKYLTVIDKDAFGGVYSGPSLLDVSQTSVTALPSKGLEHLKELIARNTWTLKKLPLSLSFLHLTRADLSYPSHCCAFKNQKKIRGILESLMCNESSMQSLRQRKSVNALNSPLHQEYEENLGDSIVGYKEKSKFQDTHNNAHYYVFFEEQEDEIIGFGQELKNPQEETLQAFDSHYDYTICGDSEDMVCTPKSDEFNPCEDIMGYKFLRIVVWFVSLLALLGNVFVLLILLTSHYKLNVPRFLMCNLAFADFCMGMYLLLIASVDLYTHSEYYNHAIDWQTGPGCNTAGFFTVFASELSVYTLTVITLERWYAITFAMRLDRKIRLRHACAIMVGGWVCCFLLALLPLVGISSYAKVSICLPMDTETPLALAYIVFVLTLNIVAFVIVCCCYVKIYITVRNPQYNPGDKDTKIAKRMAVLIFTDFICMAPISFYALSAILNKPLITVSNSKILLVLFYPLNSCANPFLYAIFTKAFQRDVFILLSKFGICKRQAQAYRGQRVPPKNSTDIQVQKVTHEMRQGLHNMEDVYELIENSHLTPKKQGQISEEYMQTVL

Assay [10] in a line: qHTS assay to identify small molecule agonists of the estrogen receptor alpha (ER-alpha) signaling pathway in the presence of an antagonist - cell viability counter screen (AID 1259386; active = well fitted curve in the direction sought with a large enough effect in the repeat runs; an effect the other way counts as inactive or inconclusive;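 also: series mostly up to about 92 µM; cells exposed to compounds for 22 h at 37 °C before the viability read; nearly all actives have a fitted effect of over 30% in size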). The method in brief:
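ICI-182,780 at 10.0nM final accompanies the compound titration (15 concentrations, 22hr, 37C) on VM7Luc4E2 cells. The CellTiter-Fluor fluorescence readout runs in the same wells as the luciferase assay.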

Assay [11] deals with Progesterone receptor (Homo sapiens) (UniProt P06401). Nature of the assay: qHTS assay to identify small molecule agonists of the progesterone receptor (PR) signaling pathway (AID 1346784). Also: nearly all actives have a fitted effect of over 30% in size. The method in brief: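 Beta-lactamase reporter read-out: after 16 hr compound treatment at 37C and a further 2 hr at room temperature with LiveBLAzer B/G FRET substrate, fluorescence was measured in PR-UAS-bla HEK 293T cells grown in 2% charcoal-stripped serum.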
Progesterone receptor (Homo sapiens), sequence (P06401 whole entry, looked up): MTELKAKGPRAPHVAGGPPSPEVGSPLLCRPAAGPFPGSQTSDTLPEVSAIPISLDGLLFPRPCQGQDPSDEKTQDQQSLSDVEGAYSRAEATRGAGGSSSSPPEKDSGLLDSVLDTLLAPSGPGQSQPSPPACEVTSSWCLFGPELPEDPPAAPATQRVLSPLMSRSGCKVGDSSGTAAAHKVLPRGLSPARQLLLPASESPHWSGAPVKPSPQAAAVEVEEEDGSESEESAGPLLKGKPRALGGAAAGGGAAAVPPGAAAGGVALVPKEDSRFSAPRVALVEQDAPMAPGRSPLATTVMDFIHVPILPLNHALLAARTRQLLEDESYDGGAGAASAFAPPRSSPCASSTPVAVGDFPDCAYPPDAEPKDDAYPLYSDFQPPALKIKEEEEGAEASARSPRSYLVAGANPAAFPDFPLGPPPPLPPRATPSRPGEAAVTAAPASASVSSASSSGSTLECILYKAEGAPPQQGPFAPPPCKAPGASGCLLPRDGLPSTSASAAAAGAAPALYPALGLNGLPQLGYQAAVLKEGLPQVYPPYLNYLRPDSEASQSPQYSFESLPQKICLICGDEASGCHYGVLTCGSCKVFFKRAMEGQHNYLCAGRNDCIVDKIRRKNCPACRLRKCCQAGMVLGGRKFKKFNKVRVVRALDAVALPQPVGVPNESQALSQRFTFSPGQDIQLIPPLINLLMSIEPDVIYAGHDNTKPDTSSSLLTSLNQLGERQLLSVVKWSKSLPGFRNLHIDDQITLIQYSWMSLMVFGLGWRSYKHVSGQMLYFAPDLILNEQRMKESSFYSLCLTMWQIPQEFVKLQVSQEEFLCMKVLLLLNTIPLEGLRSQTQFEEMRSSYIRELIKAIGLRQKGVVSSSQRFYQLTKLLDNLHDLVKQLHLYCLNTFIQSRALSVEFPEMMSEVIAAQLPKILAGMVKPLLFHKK

For assay [12] the target is unchanged. Nature of the assay: qHTS assay to identify small molecule antagonists of the progesterone receptor (PR) signaling pathway (AID 1346795; active = well fitted inhibition curve with a large enough effect in the signal ratio in the repeat runs, not every such curve was filed as active; the % refers to the signal ratio). The method in brief: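 Read-out is fluorescence from the LiveBLAzer B/G FRET substrate, cleaved by a UAS-controlled beta-lactamase in PR-UAS-bla HEK293T cells after 16 hr exposure to compound plus 1 nM promegestone (final), followed by 2 hr at room temperature.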

The nature of assay [13]: qHTS assay to identify small molecule antagonists of the progesterone receptor (PR) signaling pathway - cell viability counter screen (AID 1346798; active = well fitted curve in the direction sought with a large enough effect in the repeat runs; an effect the other way counts as inactive or inconclusive;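 also: HEK293T PR-UAS-bla cells stimulated with the agonist R5020; series mostly up to about 92 µM; nearly all actives have a fitted effect of over 50% in size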). Summed up:
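HEK293T PR-UAS-bla, 2% charcoal-stripped FBS; 4 hr pre-plate; cpd + R5020, 16 h 37C; LiveBLAzer read first; then CellTiter-Glo 30 min RT, luminescence.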

A short description of assay [14]: qHTS assay to identify small molecule agonists of the progesterone receptor (PR) signaling pathway - cell viability counter screen (AID 1346799). Also: nearly all actives have a fitted effect of over 45% in size. Summed up:
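Luminescence from CellTiter-Glo, added after the beta-lactamase FRET read in the same wells, gave cytotoxicity in PR-UAS-bla HEK293T cells treated with compounds for 16 hr at 37C.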

A short description of assay [15]: qHTS assay to identify small molecule antagonists of the TGF-beta/Smad signaling pathway - cell viability counter screen (AID 1346824; active = well fitted curve in the direction sought with a large enough effect in the repeat runs; an effect the other way counts as inactive or inconclusive; also: nearly all actives have a fitted effect of over 50% in size). The method in brief: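 Cytotoxicity counter-screen run in the same wells as the beta-lactamase Smad reporter read: CellTiter-Glo luminescence after 30 min at room temperature. HEK 293T SBE-bla cells had 5 hr compound exposure at 37 C with TGF-beta1 (0.25 ng/mL stock).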

Assay [16] in a line: qHTS assay to identify small molecule agonists of the TGF-beta/Smad signaling pathway - cell viability counter screen (AID 1346829; active = well fitted curve in the direction sought with a large enough effect in the repeat runs; an effect the other way counts as inactive or inconclusive; also: top concentration of the series differs between compounds; nearly all actives have a fitted effect of over 45% in size). Summed up:
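SBE-bla HEK 293T cells plated overnight, compound exposure 5 hr at 37 C. Viability read in the same wells by CellTiter-Glo luminescence after 30 min at room temperature, following the beta-lactamase read.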

Assay [17] is described as follows: qHTS assay to identify small molecule agonists of the TGF-beta/Smad signaling pathway (AID 1346859; active = well fitted activation curve with a large enough effect in the signal ratio in the repeat runs, not every such curve was filed as active; the % refers to the signal ratio; also: series mostly up to about 77 µM). Summed up:
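SBE-bla HEK 293T, 4,000 cells/well, plated o/n; cpd in DMSO, 5 hr, 37 C/5% CO2; B/G FRET substrate 2 hr RT; ex 405, em 460/530 nm.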

Assay [18] concerns the target Androgen receptor (Homo sapiens) (UniProt P10275). Nature of the assay: qHTS assay to identify small molecule agonists of the androgen receptor (AR) signaling pathway in the presence of an antagonist (AID 1259381). Also: nearly all actives have a fitted effect of over 15% in size. The method in brief: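 Using human MDA-kb2 cells with an MMTV promoter–luciferase construct (AR and GR response elements), agonist activity is scored under 3.0uM nilutamide (final) co-treatment; 16hr incubation, 37C, luminescence readout via ONE-Glo.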

For assay [19], the target named is Thyrotropin-releasing hormone receptor (Homo sapiens) (UniProt P34981). The assay can be described thus: qHTS assay to identify small molecule agonists of the thyrotropin-releasing hormone receptor (TRHR) signaling pathway (AID 1346891). Also: series mostly up to about 58 µM. Summed up:
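Intracellular calcium rise, read as fluorescence every second for 3 min, served as the agonist signal in dye-loaded HEK293 cells expressing TRHR; each compound ran at 15 concentrations in triplicate.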

The target is the same in assay [20]. Nature of the assay: qHTS assay to identify small molecule antagonists of the thyrotropin-releasing hormone receptor (TRHR) signaling pathway (AID 1346877; active = well fitted inhibition curve with a large enough effect in the repeat runs, not every such curve was filed as active; also: series mostly up to about 51 µM). Summed up: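 Screening used HEK293 cells engineered with TRHR, with a brief 5 min room-temperature compound exposure preceding addition of TRH to 1 nM. The read-out was kinetic calcium-dye fluorescence, concentration-response from 15 doses in triplicate.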

Estrogen receptor (Homo sapiens), sequence (P03372 whole entry, looked up): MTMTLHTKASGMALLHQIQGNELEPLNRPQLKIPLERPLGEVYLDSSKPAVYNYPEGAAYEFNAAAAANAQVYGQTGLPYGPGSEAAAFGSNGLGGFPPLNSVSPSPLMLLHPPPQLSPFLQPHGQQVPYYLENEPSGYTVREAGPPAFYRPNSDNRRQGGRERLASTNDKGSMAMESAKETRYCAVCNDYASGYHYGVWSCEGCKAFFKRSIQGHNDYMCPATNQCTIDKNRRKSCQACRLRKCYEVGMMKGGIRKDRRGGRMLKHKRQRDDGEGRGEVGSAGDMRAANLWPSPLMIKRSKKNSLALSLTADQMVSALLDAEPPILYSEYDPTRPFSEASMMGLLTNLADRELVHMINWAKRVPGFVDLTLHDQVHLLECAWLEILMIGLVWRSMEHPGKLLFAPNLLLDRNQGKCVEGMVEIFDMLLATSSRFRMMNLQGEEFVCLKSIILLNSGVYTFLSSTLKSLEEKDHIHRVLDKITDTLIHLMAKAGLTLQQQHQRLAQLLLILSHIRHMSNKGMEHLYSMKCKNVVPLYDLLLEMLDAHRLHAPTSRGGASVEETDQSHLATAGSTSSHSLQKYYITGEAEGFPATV
Estrogen receptor beta (Homo sapiens), sequence (Q92731 whole entry, looked up): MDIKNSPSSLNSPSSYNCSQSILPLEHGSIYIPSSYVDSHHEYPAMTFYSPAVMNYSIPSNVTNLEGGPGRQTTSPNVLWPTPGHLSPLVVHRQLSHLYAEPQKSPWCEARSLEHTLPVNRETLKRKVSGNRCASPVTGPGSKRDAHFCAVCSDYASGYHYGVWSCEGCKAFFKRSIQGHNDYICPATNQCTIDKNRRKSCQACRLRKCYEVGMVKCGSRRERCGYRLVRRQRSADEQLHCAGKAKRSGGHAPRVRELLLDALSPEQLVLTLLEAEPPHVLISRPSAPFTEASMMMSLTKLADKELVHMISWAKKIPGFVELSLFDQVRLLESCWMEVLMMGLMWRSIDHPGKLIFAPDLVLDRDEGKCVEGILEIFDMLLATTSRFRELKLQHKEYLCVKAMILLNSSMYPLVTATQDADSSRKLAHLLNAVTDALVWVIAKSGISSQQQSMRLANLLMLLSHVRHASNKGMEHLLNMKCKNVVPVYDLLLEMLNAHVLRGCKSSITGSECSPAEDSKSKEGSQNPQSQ
Thyrotropin-releasing hormone receptor (Homo sapiens), sequence (P34981 whole entry, looked up): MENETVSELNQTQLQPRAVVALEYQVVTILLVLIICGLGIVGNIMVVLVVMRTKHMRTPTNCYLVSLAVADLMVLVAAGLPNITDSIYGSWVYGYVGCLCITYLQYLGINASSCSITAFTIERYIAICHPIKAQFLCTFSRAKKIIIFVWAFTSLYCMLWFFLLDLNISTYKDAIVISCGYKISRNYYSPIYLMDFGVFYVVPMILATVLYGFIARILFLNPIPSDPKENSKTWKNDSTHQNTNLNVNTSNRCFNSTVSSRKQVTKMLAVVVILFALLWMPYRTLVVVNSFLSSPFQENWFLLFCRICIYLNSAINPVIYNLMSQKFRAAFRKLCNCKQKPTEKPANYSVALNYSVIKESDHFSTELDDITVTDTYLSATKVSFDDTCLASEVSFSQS
Androgen receptor (Homo sapiens), sequence (P10275 whole entry, looked up): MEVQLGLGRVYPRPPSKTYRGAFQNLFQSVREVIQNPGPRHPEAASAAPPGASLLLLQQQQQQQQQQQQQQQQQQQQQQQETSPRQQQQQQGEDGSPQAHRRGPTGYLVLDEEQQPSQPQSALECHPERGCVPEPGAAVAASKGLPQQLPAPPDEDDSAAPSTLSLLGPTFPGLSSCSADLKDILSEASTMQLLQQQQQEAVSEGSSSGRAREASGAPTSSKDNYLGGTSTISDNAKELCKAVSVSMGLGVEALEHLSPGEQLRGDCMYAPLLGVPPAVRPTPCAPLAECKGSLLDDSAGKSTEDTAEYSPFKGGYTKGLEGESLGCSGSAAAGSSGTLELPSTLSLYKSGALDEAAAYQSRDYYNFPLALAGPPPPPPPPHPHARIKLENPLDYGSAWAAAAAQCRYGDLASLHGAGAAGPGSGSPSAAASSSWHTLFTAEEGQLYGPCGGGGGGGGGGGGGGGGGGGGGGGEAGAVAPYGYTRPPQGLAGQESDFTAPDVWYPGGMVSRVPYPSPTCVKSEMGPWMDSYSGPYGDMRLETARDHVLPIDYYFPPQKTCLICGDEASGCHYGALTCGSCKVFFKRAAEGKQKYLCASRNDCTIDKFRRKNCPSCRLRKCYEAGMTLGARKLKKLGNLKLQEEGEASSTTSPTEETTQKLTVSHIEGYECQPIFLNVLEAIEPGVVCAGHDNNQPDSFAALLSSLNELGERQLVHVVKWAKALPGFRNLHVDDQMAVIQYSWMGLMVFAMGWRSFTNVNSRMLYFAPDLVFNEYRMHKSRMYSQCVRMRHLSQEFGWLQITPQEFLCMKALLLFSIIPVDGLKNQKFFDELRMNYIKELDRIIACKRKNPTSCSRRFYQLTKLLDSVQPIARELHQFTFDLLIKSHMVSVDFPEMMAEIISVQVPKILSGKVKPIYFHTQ

Regarding `c1ccc(CNCc2ccccc2)cc1`, the Potency result in assay [1], in assay [2], in assay [3], in [4], in assay [5] and in [6] was “inactive” each time. Also, the Potency entry in assay [7], in [8], in assay [9], in [10], in assay [12] and in assay [13] was “inactive” each time. The Potency entry in [14], in [15] and in assay [16] was “inactive” in each case. Also, the call in [11] and in assay [17] was inactive.

On to `C=C(C)C(=O)OC(C)C`, for which the Potency result in assay [1], in [2], in assay [3], in assay [4], in [5] and in [18] was “inactive” throughout. The Potency result in assay [6], in assay [7], in assay [8], in assay [9], in [10] and in assay [14] was “inactive” in each case. Also, the Potency result in [15], in assay [16] and in assay [19] was “inactive” in each case. Moreover, the call in [11] and in assay [17] was inactive.

As for `O=C(NN1CCCC1)NS(=O)(=O)c1ccc(Cl)cc1`, the Potency entry in assay [1], in assay [2], in assay [3], in assay [4], in assay [5] and in [6] was “inactive” in each case. Besides, the Potency result in assay [7], in assay [8], in assay [9], in [10], in [12] and in [13] was “inactive” throughout. Further, the Potency result in assay [14], in assay [15], in [16] and in assay [19] was “inactive” in each case. Moreover, the result in assay [11] and in assay [17] was inactive.

Consider `COC(=O)C(C)=O`, for which the Potency entry in assay [1], in assay [2], in assay [3], in assay [4], in assay [5] and in assay [6] was “inactive” throughout. For the same molecule, the Potency entry in assay [7], in assay [8], in [9], in assay [10], in assay [12] and in assay [13] was “inactive” in each case. The Potency result in assay [14], in assay [15], in assay [16] and in assay [19] was “inactive” throughout. Moreover, the call in [17] and in assay [20] was inactive.

As for `N[C@H]1C(O)O[C@H](CO)[C@H](O)[C@@H]1O` (stereo partly drawn), the Potency entry in assay [1], in assay [2], in assay [3], in [4], in assay [5] and in [18] was “inactive” each time. Moreover, the Potency entry in assay [6], in [7], in [8], in assay [9], in [10] and in [12] was “inactive” in each case. Further, the Potency result in assay [13], in [14], in [15], in [16] and in [19] was “inactive” in each case. The molecule was classed as inactive in assay [11], in assay [17] and in assay [20].

As for `O=C1CCCCCO1`, the Potency entry in [1], in assay [2], in assay [3], in [4], in assay [5] and in assay [6] was “inactive” in each case. The Potency entry in [7], in [8], in assay [9], in assay [10], in assay [12] and in assay [13] was “inactive” in each case. The Potency entry in assay [14], in assay [15], in assay [16] and in assay [19] was “inactive” throughout. Also, the outcome in assay [11], in [17] and in [20] was inactive.

`CCCC(C)C`: the Potency result in assay [1], in assay [2], in [3], in assay [4], in assay [6] and in assay [7] was “inactive” throughout. The Potency result in [8], in [9], in [10], in assay [12], in assay [15] and in [16] was “inactive” throughout. For the same molecule, the Potency entry in assay [19] is “inactive”. In assay [5], the Potency is 61.8 µM (active). Also, the result in [11], in assay [17] and in assay [20] was inactive.

For `CCCCCCCCCO`, the Potency entry in assay [1], in assay [2], in assay [3], in [4], in assay [6] and in assay [7] was “inactive” throughout. Besides, the Potency result in [8], in [9], in [10], in assay [12], in [13] and in assay [15] was “inactive” throughout. The Potency result in assay [16] and in assay [19] was “inactive” in each case. The molecule was called inactive in assay [11], in assay [17] and in assay [20].
